# Pol iota inh: DNA polymerase iota (human) inhibition. 390,000 compounds, 1% hits. Potency, µM (titrated, usually from 115 µM), without a hit: at the top dose activity, negative = inhibition, usual class: inhibitors. AID 588590. Pol iota fluorescent replication assay, 10 min. Q9UNA4
#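 Pol iota at 10 nM preincubated 15 min with compounds at room temperature; reaction started with fluorescent substrate, 50 nM final. Fluorescence read kinetically at 0 and 10 min; buffer-only wells as negative control.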
# FEN1 inh-1: blocks human flap endonuclease 1. P39748. Recombinant FEN1 flap cleavage, fluorescence, 15 min. Potency, µM (top dose mostly 114 µM), for inactives: at the top dose activity change, negative = inhibition, actives largely listed as inhibitors. 390,000 compounds, 0.35% hits; note: % is set by controls: 0 for no effect and ±100 for the full control effect; nearly all actives have a fitted effect of over 65% in size
#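 Enzyme 10 nM, 15 min RT preincubation with compound; start with substrate 50 nM final; reads at 0 and 15 min; qHTS titration, four-parameter Hill fit.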
# Pol eta inh-1: blocks human DNA polymerase eta activity | Q9Y253 | recombinant Pol eta, fluorescent DNA replication assay | Potency, µM (top dose mostly 114 µM), inactives show top-dose activity change, negative = inhibition, actives largely listed as inhibitors | 390,000 compounds, 1.2% hits | AID 588591; note: % is set by controls: 0 for no effect and ±100 for the full control effect
#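 Fluorescent replication assay: 50 nM final substrate added after a 15 min room-temperature compound preincubation with 10 nM enzyme. Signal taken at 0 min and again at 10 min.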
# WRN helicase inh-1: WRN helicase (human) inhibition; Potency, µM (series often up to 114 µM), for inactives: top-dose activity change, negative = inhibition, actives largely listed as inhibitors; WRN helicase unwinding, fluorescent forked duplex, kinetic; Q14191; 360,000 compounds, 0.46% hits; AID 651768; note: % is set by controls: 0 for no effect and ±100 for the full control effect; nearly all actives have a fitted effect of over 55% in size
#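 Screening of the MLSMR collection measured strand separation of a quenched forked DNA duplex (100 nM) by 20 nM WRN with 2 mM ATP, all final. Compounds were preincubated with enzyme 15 min at room temperature.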
# Pol kappa inh-1: DNA polymerase kappa (human) inhibition; Q9UBT6; 400,000 compounds, 0.53% hits; AID 588579; Potency, µM (series often up to 107 µM), inactives show top-dose activity, negative = inhibition, actives largely listed as inhibitors; purified Pol kappa, fluorescent DNA synthesis assay, 10 min; note: % is set by controls: 0 for no effect and ±100 for the full control effect
#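 Here, compound and 10 nM enzyme are combined for 15 min at room temperature; adding 50 nM substrate (final) starts DNA synthesis, tracked by fluorescence at 0 and 10 min against buffer-only wells.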
# Pol beta inh: inhibitors of human DNA polymerase beta | Pol beta primer extension/strand displacement, fluorescence kinetic | 340,000 compounds, 1.3% hits | Potency, µM (titrated, usually from 114 µM), for the others: top-dose activity change, negative = inhibition, usual class: inhibitors; note: % is set by controls: 0 for no effect and ±100 for the full control effect
#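 Preincubation: enzyme (10 nM) with compound, 15 min, RT. Reaction: substrate added to 50 nM final. Reads: 0 and 10 min. Analysis: normalized, Hill fit.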
# Pol kappa inh-2: Pol kappa (human) inhibition, cherry-pick confirmation; shares compounds with Pol eta inh-1; purified Pol-kappa, fluorescent strand-displacement substrate; Potency, µM, usual class: inhibitors; 920 compounds, 76% hits; AID 720501
# Pol eta inh-2: Pol eta (human) inhibition, cherry-pick confirmation. shares compounds with Pol eta inh-1. AID 720502. Pol eta primer extension, TAMRA/BHQ fluorescence, 10 min. 2,600 compounds, 64% hits. Potency, µM, usual class: inhibitors
# FEN1 inh-2: FEN1 inhibition, cherry-pick retest; shares compounds with FEN1 inh-1; FEN1 flap cleavage, TAMRA/BHQ2 fluorogenic DNA substrate; Potency, µM, actives largely listed as inhibitors; 880 compounds, 79% hits; AID 720498; note: nearly all actives have a fitted effect of over 60% in size
# WRN helicase inh-2: confirmation of human WRN helicase inhibitors. WRN helicase DNA unwinding, fluorescence kinetic. Potency, µM (top dose mostly 57.1 µM), without a hit: at the top dose activity, negative = inhibition, hits mostly inhibitors. 610 compounds, 63% hits. shares compounds with WRN helicase inh-1; note: nearly all actives have a fitted effect of over 65% in size
# TO displacement: DNA binding via thiazole orange displacement; 610 compounds, 10% hits; AID 720499; shares compounds with WRN helicase inh-1; thiazole orange DNA binding displacement, fluorescence; Potency, µM (doses to about 57.1 µM), for the others: top-dose activity change, negative = inhibition, most hits filed as inhibitors;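 note: drop in dye fluorescence marks compound binding to DNA; % is set by controls: 0 for no effect and ±100 for the full control effect; nearly all actives have a fitted effect of over 60% in size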
# BLM helicase inh: BLM helicase inhibition, WRN selectivity check; shares compounds with WRN helicase inh-1; Recombinant BLM helicase DNA unwinding, red fluorescence; Potency, µM (top dose mostly 57.1 µM), without a hit: at the highest dose activity change, negative = inhibition, hits mostly inhibitors; 610 compounds, 60% hits; AID 720503; note: nearly all actives have a fitted effect of over 60% in size
# Target sequence (P54132 whole entry, looked up): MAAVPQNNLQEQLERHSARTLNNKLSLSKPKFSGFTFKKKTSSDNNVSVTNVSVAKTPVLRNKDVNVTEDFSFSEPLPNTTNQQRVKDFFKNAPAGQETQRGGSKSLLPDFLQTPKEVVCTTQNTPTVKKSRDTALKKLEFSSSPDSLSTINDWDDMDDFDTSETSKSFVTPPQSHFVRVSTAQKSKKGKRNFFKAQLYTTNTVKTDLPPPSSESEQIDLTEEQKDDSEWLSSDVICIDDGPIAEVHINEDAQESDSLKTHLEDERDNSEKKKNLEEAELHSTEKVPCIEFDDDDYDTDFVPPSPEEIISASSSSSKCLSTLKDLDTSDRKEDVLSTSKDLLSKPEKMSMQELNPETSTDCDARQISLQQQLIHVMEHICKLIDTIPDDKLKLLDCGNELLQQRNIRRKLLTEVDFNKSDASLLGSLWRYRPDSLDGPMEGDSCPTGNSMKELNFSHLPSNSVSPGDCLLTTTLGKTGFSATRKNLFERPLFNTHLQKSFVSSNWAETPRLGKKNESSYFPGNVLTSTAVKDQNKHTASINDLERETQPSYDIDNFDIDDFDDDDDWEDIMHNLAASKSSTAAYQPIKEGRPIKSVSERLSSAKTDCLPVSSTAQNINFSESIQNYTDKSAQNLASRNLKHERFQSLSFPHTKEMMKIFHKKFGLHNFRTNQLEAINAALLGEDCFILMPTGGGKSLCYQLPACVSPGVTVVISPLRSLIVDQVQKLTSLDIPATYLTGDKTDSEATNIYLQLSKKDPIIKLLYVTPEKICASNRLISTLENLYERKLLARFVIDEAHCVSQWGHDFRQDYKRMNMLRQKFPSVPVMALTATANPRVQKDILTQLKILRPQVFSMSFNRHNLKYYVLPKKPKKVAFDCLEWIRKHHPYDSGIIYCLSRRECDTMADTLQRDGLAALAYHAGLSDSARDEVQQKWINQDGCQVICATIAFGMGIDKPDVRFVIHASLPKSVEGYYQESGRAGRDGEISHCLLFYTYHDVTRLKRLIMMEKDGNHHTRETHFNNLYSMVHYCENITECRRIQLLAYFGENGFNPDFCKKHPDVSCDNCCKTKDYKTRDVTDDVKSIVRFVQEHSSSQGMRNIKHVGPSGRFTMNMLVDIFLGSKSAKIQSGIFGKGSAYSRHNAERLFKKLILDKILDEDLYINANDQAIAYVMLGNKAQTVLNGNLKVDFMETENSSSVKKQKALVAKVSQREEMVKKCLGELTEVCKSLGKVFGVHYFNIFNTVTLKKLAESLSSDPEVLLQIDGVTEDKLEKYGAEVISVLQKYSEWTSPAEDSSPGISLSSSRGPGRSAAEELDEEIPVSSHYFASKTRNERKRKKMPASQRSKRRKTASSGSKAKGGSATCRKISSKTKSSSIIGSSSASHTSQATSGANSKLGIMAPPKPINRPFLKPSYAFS
# Starred values were filed as active, the others as inactive; ? = inconclusive; . = not tested or not shown; [ ] = dose if it differs, or a comment. Compounds with a hit are over-represented: about 2.4% of the library has one in this group of screens. Calls come from the whole dose curve; as a rule, active = well fitted curve in the direction sought with a large enough effect; inconclusive = small, poorly fitted or top-dose-only effect, or another doubt; inactive = no such curve, though single readings can be large; an effect the other way counts as inactive or inconclusive. Potency is the fitted concentration of half-maximal effect.
SMILES,Pol iota inh,FEN1 inh-1,Pol eta inh-1,WRN helicase inh-1,Pol kappa inh-1,Pol beta inh,Pol eta inh-2,FEN1 inh-2,others
CC(C)C[C@H](NC(=O)[C@H](Cc1ccccc1)NC(=O)CNC(=O)[C@@H](NC(=O)[C@@H](N)Cc1ccc(O)cc1)[C@H](C)O)C(=O)N[C@H](C(=O)O)[C@H](C)O,.,.,.,.,1%[19.4 µM],.,.,.,
Nc1ccc2ccc3cccc[n+]3c2c1,3%,50µM*,?,-10%[11.6 µM],-26%,4%,.,?,
CN(C)c1ccc(C=C2C(=O)NC(=S)NC2=O)cc1[N+](=O)[O-],143%,-1%,11%,?,-8%,?,.,.,
Cc1cccc(N2C(=O)NC(=O)/C(=C\c3ccc4c(c3)CCCN4Cc3ccccc3)C2=O)c1,?,-18%,22µM*,237%[57.1 µM],-1%,-28%,?,.,
CCOC(=O)C(SP(=S)(OC)OC)c1ccccc1 (stereo unspecified),.,.,.,.,-16%[60.1 µM],.,.,.,
O=C1NC(=O)N(CCC2=CCCCC2)C(=O)/C1=C/c1cccs1,?,?,?,?,-40%,?,?,.,
O=[N+]([O-])c1ccc(N2CCCCCC2)c2nonc12,28µM*,?,?,22µM*,?,20µM*,60*,43*,
CC[N+](C)(CC)CCCCOc1ccc2c(c1)C(=O)c1cc(OCCCC[N+](C)(CC)CC)ccc1-2,14µM*,?,?,40µM*,?,?,?,21*,
COc1ccc(-n2c(/C=C3\C(=O)Nc4ccccc43)nc3ccccc3c2=O)cc1,?,2%,-12%,4%,-8%,15%,.,.,
CN1CCC(N(C)c2nc(-c3ccc([N+](=O)[O-])cc3)nc3ccccc23)CC1,?,35µM*,-23%,-24%[57.1 µM],-28%,11µM*,.,34*,
CC1=C(O)C(=O)C=C2C1=CC=C1C2(C)CCC2(C)C3CC(C)(C(=O)O)CCC3(C)CCC12C (stereo unspecified),3.5µM*,40µM*,7.9µM*,25µM*,32µM*,.,34*,.,WRN helicase inh-2=?;TO displacement=-19%;BLM helicase inh=22µM*
CCN(CC)c1ccc(/C=C2\C(=O)NC(=O)N(Cc3ccco3)C2=O)cc1,20µM*,?,22µM*,28µM*,79µM*,?,?,.,Pol kappa inh-2=34*;WRN helicase inh-2=?;TO displacement=1%;BLM helicase inh=?
CCOc1ccccc1NC(=O)NCc1ccc2c(c1)CCN2C(=O)c1ccccc1,?,-2%,-11%,.,-21%[60.1 µM],2%,.,.,
N#Cc1c(-c2csc(-c3no[n+]([O-])c3C#N)c2)no[n+]1[O-],.,.,.,.,.,.,?,.,WRN helicase inh-2=?;TO displacement=-15%;BLM helicase inh=?
Cn1cccc1/C=C1\C(=O)NC(=O)N(Cc2ccccc2)C1=O,22µM*,-1%,35µM*,?,50µM*,?,?,.,WRN helicase inh-2=?;TO displacement=-13%;BLM helicase inh=?
COP(=O)(c1ccc(N(C)C)cc1)C(O)c1ccccc1 (stereo unspecified),67%,9%,-8%,4%,3%,-3%,.,.,
O=[N+]([O-])c1cccc(C2N3CCCN23)c1 (stereo unspecified),17%,5%,-17%,3%,-1%,91%,.,.,
CC(C)C[C@H]1C(=O)N2CCCC2[C@]2(O)O[C@](NC(=O)[C@@H]3C=C4c5cccc6[nH]c(Br)c(c56)C[C@H]4N(C)C3)(C(C)C)C(=O)N12 (stereo partly specified),-11%[58.9 µM],.,-10%[57.1 µM],.,-7%[19.4 µM],-7%[57.1 µM],.,.,
O=C1NC(=S)NC(=O)C1=Cc1cccc2cc3ccccc3cc12,35µM*,?,50µM*,?,-4%,-4%,?,.,WRN helicase inh-2=?;TO displacement=-5%;BLM helicase inh=?
Cc1ccccc1-n1c(O)c(/C=C/C=Nc2ccccc2)c(=O)[nH]c1=O,79µM*,-9%,?,?,-14%,-3%,.,85*,
O=C(O)CO.[NH2-].[NH2-].[Pt+2],.,.,.,.,-1%[19.4 µM],.,.,.,
Cc1c(C=O)c2ccccc2n1Cc1ccccc1,26%,6%,-29%,?,-14%,21%,.,.,
CCOc1ccc(N2C(=O)NC(=O)/C(=C\c3ccccc3[N+](=O)[O-])C2=O)cc1,?,-24%,2%,-6%,-14%,-11%,.,.,
CCCCCCCCCCCC[N+](C)(C)CCOc1ccccc1,.,.,.,.,-18%[60.1 µM],.,.,.,
Cc1c(O)c(O)cc2c1CC=C1[C@]3(C)CC[C@]4(C)CC[C@@](C)(C(=O)O)CC4[C@]3(C)CC[C@]12C (stereo partly specified),.,.,.,.,-6%[60.1 µM],.,.,.,
SMILES,Pol iota inh,FEN1 inh-1,Pol eta inh-1,WRN helicase inh-1,Pol kappa inh-1,Pol beta inh,Pol eta inh-2,FEN1 inh-2,others
CN1C(=O)NC(=O)/C(=C/c2ccc([N+](=O)[O-])s2)C1=O,?,?,22µM*,?,?,?,76*,7.6*,
N=C1/C(=C\c2ccc(OC(=O)c3ccccc3Cl)cc2)C(=O)N=C2SC(N3CCOCC3)=NN12,-81%,?,22µM*,?,?,40µM*,38*,.,
CN1[C@@H]2CC[C@H]1CC(O[C@@H](c1ccccc1)c1ccc(Cl)cc1)C2 (stereo partly specified),.,.,.,.,-13%[19.4 µM],.,.,.,
O=C1NC(=O)N(c2ccccc2)C(=O)/C1=C\c1ccc([N+](=O)[O-])s1,?,32µM*,10µM*,28µM*,28µM*,?,34*,19*,WRN helicase inh-2=?;TO displacement=-15%;BLM helicase inh=17µM*
O=C1NC(=O)N(CC2CCCO2)C(=O)/C1=C/c1cccs1 (stereo unspecified),?,?,?,-15%,?,?,.,.,
Cc1cccc(Oc2nc3c(C)cccn3c(=O)c2/C=C(\C#N)c2nc3ccccc3s2)c1,-10%,?,50µM*,.,-12%,-17%,?,67*,Pol kappa inh-2=42*

# Source: PubChem BioAssay (National Center for Advancing Translational Sciences (NCATS))
